“And” between values parts separate entries of the source, which are not always exact repeats. Equal values may be shown once. Results filed as inconclusive are left out. The source made the active and inactive calls.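 The calls were made as follows, unless noted: active = normalized viability below 100% at a tested concentration; inactive = the rest.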
Assays:
[1] = viability loss in pontine glioma line – cell-based, SU-DIPG-XVII, MIPE5.0, CellTiter-Glo, qHTS, dose response (AID 1347060; cut-off not given, nearly all actives have AC50 up to about 26 µM;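 as to AC50: cells exposed to compound for 48 hours before viability readout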); conditions: CellTiter-Glo ATP luminescence
[2] = viability loss in pontine glioma line – cell-based, SU-DIPG-XIII, MIPE4.0, CellTiter-Glo, qHTS, dose response (AID 1347061; cut-off not given, nearly all actives have AC50 up to about 37 µM;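 also: cells exposed to compound for 48 hours before readout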); conditions: CellTiter-Glo ATP luminescence
[3] = viability loss in pontine glioma line – cell-based, JHH-DIPG-1, MIPE4.0, CellTiter-Glo, qHTS, dose response (AID 1347062; cut-off not given, nearly all actives have AC50 up to about 27 µM;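 as to AC50: cells exposed to compound for two days before readout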); conditions: JHH-DIPG-1 viability, CellTiter-Glo ATP luminescence
[4] = viability loss in pontine glioma line – cell-based, SU-DIPG-IV, MIPE4.0, CellTiter-Glo, qHTS, dose response (AID 1347063; cut-off not given, nearly all actives have AC50 up to about 30 µM;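 also: compound exposure lasted 48 hours before the viability readout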); conditions: CellTiter-Glo ATP luminescence
[5] = viability loss in pontine glioma line – cell-based, SU-DIPG-XIII, MIPE5.0, CellTiter-Glo, qHTS, dose response (AID 1347064; cut-off not given, nearly all actives have AC50 up to about 23 µM;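 as to AC50: cells exposed to compound for 48 hours before the viability read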); conditions: CellTiter-Glo ATP luminescence
[6] = viability loss in pontine glioma line – cell-based, SU-DIPG-XXV, MIPE5.0, CellTiter-Glo, qHTS, dose response (AID 1347065; cut-off not given, nearly all actives have AC50 up to about 26 µM;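 also: cells exposed to compound for 48 hours before ATP readout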); conditions: CellTiter-Glo ATP luminescence
[7] = JHH-DIPG-1 glioma cell viability, MIPE5.0 library, CellTiter-Glo luminescence, qHTS (AID 1347067; cut-off not given, nearly all actives have AC50 up to about 26 µM;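 also: cells exposed to compound for 48 hours before readout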); conditions: JHH-DIPG-1 glioma viability, CellTiter-Glo ATP luminescence
[8] = growth inhibition of DIPG cells – cell-based, MIPE5.0 library, qHTS (AID 1347068; cut-off not given, nearly all actives have IC50 up to about 30 µM;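 as to IC50: cells exposed to compound for 48 hours before viability readout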); conditions: SU-DIPG-XXV viability
[9] = compounds altering HSF1 focus formation in cells – imaging, Selleck Cancer Library (AID 1347162; in the data active = plate-normalised HSF1 focus index below about 0.46); conditions: human cells, HSF1 nuclear foci imaging, at 10 µM; SSMD: measured here: HSF1 foci SSMD mean; cell count: measured here: cell number; plate-normalised HSF1 focus index: stronger effect = lower value
[10] = drug combination growth inhibition, ovarian cancer – cell-based, oncology-focused library, rucaparib conditional, profiling panel (AID 1508598); conditions: patient-derived ovarian cancer cells, CellTiter-Glo viability, 144 h, stronger effect = lower value
[11] = growth inhibition, single agent or in combination, cell-based, chromothripsis tumors, cisplatin or BGB combos (AID 1671449; in the data active = inhibition above about 80%;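 also: cells exposed for 96 hours; 0% = vehicle DMSO and 100% = killing by high DMSO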); conditions: LFS_MB_P medulloblastoma cells
[12] = growth inhibition, single agent and combos, cell-based, chromothripsis tumors, cisplatin or BGB combos (AID 1671450; in the data active = inhibition above about 80%;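 also: cells exposed to compound for four days; 0% = vehicle DMSO and 100% = cell killing by high DMSO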); conditions: HDN33 neuroblastoma cells, stronger effect = higher value
[13] = growth inhibition, single agents and combos, ICB984, cell-based, cisplatin or BGB combos, synergistic combos for chromothripsis tumors (AID 1671451; call rule not given here;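 also: cells exposed for 96 hours before readout; 0% = vehicle DMSO and 100% = killing by high DMSO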); conditions: ICB984 medulloblastoma cells, drug combinations, stronger effect = higher value
[14] = growth inhibition, single agents and combos, HTB85, cell-based, BGB or cisplatin IC20 combos, synergistic combos for chromothripsis tumors (AID 1671453; in the data active = inhibition above about 80%;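 also: cells exposed for 96 hours before readout; 0% = vehicle DMSO and 100% = high DMSO killing control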); conditions: HTB85 osteosarcoma cells, drug combinations, stronger effect = higher value
[15] = growth inhibition, MDA-MB-436, cell-based, BGB or cisplatin combos, synergistic combos for chromothripsis tumors (AID 1671458; call rule not given here;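 also: cells exposed for 96 hours; 0% = vehicle DMSO and 100% = killing by high DMSO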); conditions: MDA-MB-436 breast carcinoma growth inhibition, drug combinations, stronger effect = higher value
[16] = BT084 cell growth, single and combined drugs, ICGC_MB145, cisplatin and BGB IC40 combos (AID 1671461; in the data active = inhibition above about 80%;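 also: cells exposed to drugs for 96 hours; 0% = vehicle DMSO and 100% = high DMSO full killing control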); conditions: BT084 medulloblastoma cells, drug combinations, stronger effect = higher value
[17] = RCMB18 cell growth, single agent and combined, cisplatin and BGB IC40 combos (AID 1671462; in the data active = inhibition above about 80%;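 also: cells exposed to compound for four days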); conditions: RCMB18 medulloblastoma cells, stronger effect = higher value
[18] = growth inhibition of DIPG cells – cell-based, MIPE4.0 library, CellTiter-Glo luminescence, qHTS (AID 1347066; cut-off not given, nearly all actives have AC50 up to about 30 µM;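 also: cells exposed to compound for 48 hours before readout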); conditions: SU-DIPG-VI viability, CellTiter-Glo ATP luminescence
[19] = viability loss with induced miR-34 in A549 – imaging, A549 dox-inducible miR-34, nuclei and caspase counts, primary screen (AID 1347080;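 active = compounds whose cell count with miR-34 switched on is under 0.7 times the count with it off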); conditions: A549 miR-34 inducible, Hoechst nuclei count, 48 h
[20] = MELAS cybrid and Rieske KO viability enhancers – cell-based, MELAS cybrids, Rieske KO mouse fibroblasts, CellTiter-Glo, primary screen (AID 1508586;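 active = mean z-score across replicates of 1.96 or higher in either the MELAS or the Rieske mutant cell line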;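 also: z relative to plate mean and SD of compound and empty wells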); conditions: low glucose

CCCCc1nc2cc(/C=C/C(=O)NO)ccc2n1CCN(CC)CC
AC50 [1]: 1660 nM (active)
AC50 [2]: 14800 nM (active)
AC50 [3]: 296 nM (active)
AC50 [4]: 14.8 nM (active)
AC50 [5]: 1320 nM (active)
AC50 [6]: 332 nM (active)
AC50 [7]: 1050 nM (active)
IC50 [8]: 13200 nM (active)
SSMD [9]: -1.52
cell count [9]: 7710
plate-normalised HSF1 focus index [9]: 0.904 (inactive)
viability ([10]; at 0.000305 µM, OCI-C5x cells, with rucaparib 10 µM, 100% = cells with rucaparib alone): 109% (inactive)
viability ([10]; at 0.000305 µM, OCI-C5x cells, without rucaparib): 111% (inactive)
viability ([10]; at 0.000305 µM, OCI-P5x cells, with rucaparib 20 µM, 100% = cells with rucaparib alone): 93.3% (active)
viability ([10]; at 0.000305 µM, OCI-P5x cells, without rucaparib): 99.3% (active)
viability ([10]; at 0.00122 µM, OCI-C5x cells, with rucaparib 10 µM, 100% = cells with rucaparib alone): 115% (inactive)
viability ([10]; at 0.00122 µM, OCI-C5x cells, without rucaparib): 116% (inactive)
viability ([10]; at 0.00122 µM, OCI-P5x cells, with rucaparib 20 µM, 100% = cells with rucaparib alone): 98.6% (active)
viability ([10]; at 0.00122 µM, OCI-P5x cells, without rucaparib): 104% (inactive)
viability ([10]; at 0.00488 µM, OCI-C5x cells, with rucaparib 10 µM, 100% = cells with rucaparib alone): 117% (inactive)
viability ([10]; at 0.00488 µM, OCI-C5x cells, without rucaparib): 117% (inactive)
viability ([10]; at 0.00488 µM, OCI-P5x cells, with rucaparib 20 µM, 100% = cells with rucaparib alone): 95.5% (active)
viability ([10]; at 0.00488 µM, OCI-P5x cells, without rucaparib): 107% (inactive)
viability ([10]; at 0.0195 µM, OCI-C5x cells, with rucaparib 10 µM, 100% = cells with rucaparib alone): 110% (inactive)
viability ([10]; at 0.0195 µM, OCI-C5x cells, without rucaparib): 117% (inactive)
viability ([10]; at 0.0195 µM, OCI-P5x cells, with rucaparib 20 µM, 100% = cells with rucaparib alone): 93.4% (active)
viability ([10]; at 0.0195 µM, OCI-P5x cells, without rucaparib): 104% (inactive)
viability ([10]; at 0.0781 µM, OCI-C5x cells, with rucaparib 10 µM, 100% = cells with rucaparib alone): 96.7% (active)
viability ([10]; at 0.0781 µM, OCI-C5x cells, without rucaparib): 123% (inactive)
viability ([10]; at 0.0781 µM, OCI-P5x cells, with rucaparib 20 µM, 100% = cells with rucaparib alone): 88.6% (active)
viability ([10]; at 0.0781 µM, OCI-P5x cells, without rucaparib): 95.7% (active)
viability ([10]; at 0.313 µM, OCI-C5x cells, with rucaparib 10 µM, 100% = cells with rucaparib alone): 92.4% (active)
viability ([10]; at 0.313 µM, OCI-C5x cells, without rucaparib): 91.7% (active)
viability ([10]; at 0.313 µM, OCI-P5x cells, with rucaparib 20 µM, 100% = cells with rucaparib alone): 68.3% (active)
viability ([10]; at 0.313 µM, OCI-P5x cells, without rucaparib): 76.5% (active)
viability ([10]; at 1.25 µM, OCI-C5x cells, with rucaparib 10 µM, 100% = cells with rucaparib alone): 28.3% (active)
viability ([10]; at 1.25 µM, OCI-C5x cells, without rucaparib): 21.2% (active)
viability ([10]; at 1.25 µM, OCI-P5x cells, with rucaparib 20 µM, 100% = cells with rucaparib alone): 26.6% (active)
viability ([10]; at 1.25 µM, OCI-P5x cells, without rucaparib): 43.4% (active)
viability ([10]; at 5 µM, OCI-C5x cells, with rucaparib 10 µM, 100% = cells with rucaparib alone): 4.57% (active)
viability ([10]; at 5 µM, OCI-C5x cells, without rucaparib): 5.34% (active)
viability ([10]; at 5 µM, OCI-P5x cells, with rucaparib 20 µM, 100% = cells with rucaparib alone): 1.32% (active)
viability ([10]; at 5 µM, OCI-P5x cells, without rucaparib): 2.31% (active)
inhibition ([11]; at 0.5 µM, stronger effect = higher value): -27.6% (inactive)
inhibition ([11]; measured here: combination with BGB IC20, at 0.005 µM): -13.5%
inhibition ([11]; measured here: combination with BGB IC40, at 0.005 µM): 75.4%
inhibition ([11]; measured here: combination with BGB IC40, at 0.05 µM): -21.7%
inhibition ([11]; measured here: combination with cisplatin, at 0.5 µM, stronger effect = higher value): -26%
inhibition ([11]; measured here: combination with cisplatin, at 5 µM, stronger effect = higher value): 104%
inhibition ([12]; BGB combo, at 5 µM): 99.5%
inhibition ([12]; at 0.5 µM): 64.3% (inactive)
inhibition ([12]; cisplatin combo, at 5 µM): 99.9%
inhibition ([12]; measured here: with BGB IC20 combination, at 0.5 µM): 57.9%
inhibition ([12]; measured here: with cisplatin IC20 combination, at 0.5 µM): 71.1%
inhibition ([12]; single agent, at 5 µM): 99.8%
inhibition ([13]; BGB IC20 combo, at 0.005 µM): 7.49%
inhibition ([13]; BGB IC40 combo, at 0.005 µM): -8.13%
inhibition ([13]; BGB IC40 combo, at 0.05 µM): 90.2%
inhibition ([13]; at 0.5 µM): -30.3% (inactive)
inhibition ([13]; cisplatin combo, at 0.05 µM): 90.2%
inhibition ([13]; cisplatin combo, at 0.5 µM): -38.4%
inhibition ([13]; cisplatin combo, at 5 µM): -16.6%
inhibition ([13]; measured here: 5 uM single agent, at 5 µM): -44.4%
inhibition ([14]; at 0.5 µM): 60.4% (inactive)
inhibition ([14]; measured here: with BGB IC20, at 0.5 µM): 56%
inhibition ([14]; measured here: with BGB IC20, at 5 µM): 99.8%
inhibition ([14]; measured here: with cisplatin IC20, at 0.5 µM): 61.5%
inhibition ([14]; measured here: with cisplatin IC20, at 5 µM): 99.9%
inhibition ([14]; single agent, at 5 µM): 99.7%
inhibition ([15]; at 0.5 µM): 23.8% (inactive)
inhibition ([15]; measured here: BGB combination, at 0.5 µM): 18.7%
inhibition ([15]; measured here: BGB combination, at 5 µM): 52.6%
inhibition ([15]; measured here: cisplatin combination, at 0.5 µM): 13.3%
inhibition ([15]; measured here: cisplatin combination, at 5 µM): 61.6%
inhibition ([16]; at 0.5 µM): 51.2% (inactive)
inhibition ([16]; cisplatin combination, at 0.5 µM): 62.4%
inhibition ([16]; cisplatin combination, at 5 µM): 101%
inhibition ([16]; measured here: BGB IC40 combination 0.05 uM, at 0.05 µM): -12.4%
inhibition ([16]; single agent, at 5 µM): 107%
inhibition ([17]; at 0.5 µM): 35.2% (inactive)
inhibition ([17]; cisplatin combo, at 5 µM): 93.7%
inhibition ([17]; measured here: BGB IC40 combination, at 0.05 µM): 11.4%
inhibition ([17]; measured here: combination with cisplatin, at 0.5 µM): 47.6%
inhibition ([17]; single agent, at 5 µM): 89.4%

COc1cc2c(cc1OC)CN(CCc1ccc(NC(=O)c3cccc4c(=O)c5cccc(OC)c5[nH]c34)cc1)CC2
outcome [1]: inactive
AC50 [2]: 8330 nM (active)
outcome [3]: inactive
outcome [4]: inactive
outcome [5]: inactive
outcome [6]: inactive
outcome [7]: inactive
outcome [8]: inactive
SSMD [9]: 4.27
cell count [9]: 6980
plate-normalised HSF1 focus index [9]: 1.26 (inactive)

COc1ccccc1N1CCN(CCN(C(=O)C2CCCCC2)c2ccccn2)CC1
outcome [1]: inactive
outcome [2]: inactive
outcome [3]: inactive
outcome [4]: inactive
outcome [5]: inactive
outcome [18]: inactive
outcome [8]: inactive
fold change ([19]; stronger effect = lower value, cell number ratio, induced over uninduced): 0.953 (inactive) and 0.872 (inactive)
fold change ([19]; measured here: relative caspase fold change +Dox/-Dox): 0.882 and 0.761
cell count ([19]; measured here: total cells with miR-34 induction, stronger effect = lower value): 8900 and 8750
cell count ([19]; measured here: total cells without miR-34 induction): 9340 and 10000
z-score ([20]; MELAS cybrid survival, CellTiter-Glo 48 h, stronger effect = higher value): -0.378 (inactive)
z-score ([20]; Rieske KO mouse fibroblast survival, CellTiter-Glo 72 h): 0.432

Nc1cccc2c1CN([C@H]1CCC(=O)NC1=O)C2=O
outcome [1]: inactive
outcome [2]: inactive
outcome [3]: inactive
outcome [4]: inactive
outcome [5]: inactive
outcome [7]: inactive
outcome [8]: inactive

O=C(/C=C/c1cccnc1)NCCCCC1CCN(C(=O)c2ccccc2)CC1
AC50 [1]: 11.8 nM (active)
AC50 [2]: 16.6 nM (active)
AC50 [3]: 4.18 nM (active)
AC50 [4]: 20.9 nM (active)
AC50 [5]: 1.86 nM (active)
AC50 [6]: 4.68 nM (active)
AC50 [7]: 4.17 nM (active)
SSMD [9]: 1.27
cell count [9]: 7280
plate-normalised HSF1 focus index [9]: 1.05 (inactive)

Source: PubChem BioAssay
